Laboratory results from PubChem BioAssay (Tox21).
Records with an inconclusive call do not appear. The source made the active and inactive calls. Unless noted, calls come from the whole dose curve; as a rule, active = well fitted curve in the direction sought with a large enough effect in the repeat runs; inconclusive = weak or mixed curves; inactive = no such curve, though single readings can be large; an effect the other way counts as inactive or inconclusive.

Legend:
[1] = qHTS assay for small molecule agonists of the p53 signaling pathway (AID 651631; calls by dose curve; note: nearly all actives have a fitted effect of over 15% in size)
Outline: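 p53RE-bla HCT-116 cells; compounds 16 h, 37 °C; LiveBLAzer B/G FRET substrate 2 h RT; fluorescence intensity read-out, qHTS format.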

[2] = qHTS assay for small molecules that induce genotoxicity in human embryonic kidney cells expressing luciferase-tagged ATAD5 (AID 651632); note: nearly all actives have a fitted effect of over 15% in size
Outline: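 Luminescent reporter readout, HEK293T ATAD5-luc line: 16 hr drug exposure (37C, 5% CO2) followed by Amplite, 30 min RT.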

[3] = qHTS assay for small molecule agonists of the p53 signaling pathway - cell viability (AID 651633; calls by dose curve;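 note: p53RE-bla HCT reporter cells with a stable beta-lactamase p53 reporter; series mostly up to about 83 µM; nearly all actives have a fitted effect of over 30% in size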)
Outline: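 p53RE-bla cells, seeded at 4,000 per well and rested 5 h at 37 C/5% CO2, received compounds in DMSO for 16 h at 37 C. CellTiter-Glo was then added, and luminescence was read after 30 min at room temperature to gauge cytotoxicity.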

[4] = qHTS assay for small molecules that induce genotoxicity in human embryonic kidney cells expressing luciferase-tagged ATAD5 - cell viability (AID 651634; calls by dose curve; note: nearly all actives have a fitted effect of over 25% in size)
Outline: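 Viability read: CellTiter-Fluor fluorescence, 30 min at 37C. Cells: HEK293T, luciferase-tagged ATAD5. Exposure: 15.5 hr, 37C, 5% CO2, compound or DMSO vehicle.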

[5] = qHTS assay for small molecule disruptors of the mitochondrial membrane potential - cell viability (AID 720634; calls by dose curve; note: nearly all actives have a fitted effect of over 20% in size; note: potency is the fitted concentration of half-maximal effect)
Outline: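 HepG2, 1 hr compound, 37 C. ATP luminescence via CellTiter-Glo, 30 min RT, same well as m-MPI.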

[6] = qHTS assay for small molecule disruptors of the mitochondrial membrane potential (AID 720635); note: potency is the fitted concentration of half-maximal effect
Outline: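 HepG2 cells (2,000/well) attached overnight at 37C, then took compound for 1 hr at 37C, 5% CO2. Mito-MPS dye was added for 30 min; fluorescence was read at 490/535 nm (monomers) and 540/590 nm (aggregates).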

[7] = qHTS assay to test for compound auto fluorescence at 590 nm (red) in HepG2 cells (AID 720674)
Outline: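 Intrinsic compound fluorescence in the red window (Ex/Em 540/590 nm) is measured in attached HepG2 cells exposed for 1 hr, DMSO vehicle as baseline, benchmarked to Rose Bengal sodium.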

[8] = qHTS assay to test for compound auto fluorescence at 535 nm (green) in HepG2 cells (AID 720675)
[9] = qHTS assay to test for compound auto fluorescence at 590 nm (red) in HEK293 cells (AID 720679)
Outline: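 Plates of HEK293 cells (10% dialyzed FBS) are treated with 23 nL compound or DMSO vehicle after a 4-5 hr attachment period, incubated overnight at 37C, and read for red fluorescence at 540/590nm.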

[10] = qHTS assay to test for compound auto fluorescence at 460 nm (blue) in HEK293 cells (AID 720678)
Outline: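 After cell attachment (4-5 hr, 37C), compounds were pinned onto HEK293 monolayers in 10% dialyzed FBS medium. The blue channel (405/460 nm) was read following overnight culture. Equivalency was calculated against triamterene.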

Measured: Potency

CCCCCCCCCCCCCCCCCC(=O)OCCCCCCCCCCCCCC(C)C
inactive: [1] | [2] | [3] | [4] | [5] | [6] | [7] | [8] | [9]

N#CCc1ccccc1[N+](=O)[O-]
inactive: [1] | [2] | [3] | [4] | [5] | [6] | [7] | [8] | [9]

CCC(=O)Nc1cccc(N)c1
inactive: [1] | [2] | [3] | [4] | [5] | [7] | [8] | [10] | [9]

CCCCCCCCC=O
inactive: [1] | [2] | [3] | [4] | [5] | [7] | [8] | [10] | [9]

Cc1nccn1CC1CCc2c(c3ccccc3n2C)C1=O (stereo not drawn)
inactive: [1] | [2] | [3] | [4] | [5] | [6] | [7] | [8] | [10] | [9]

COc1cc(C(=O)N2CCOCC2)cc(OC)c1OC
inactive: [1] | [2] | [3] | [4] | [5] | [6] | [7] | [8] | [9]

CN(C)CCOC(c1ccc(Cl)cc1)c1ccccn1 (stereo not drawn)
active: [5] 5.31 µM
inactive: [1] | [2] | [3] | [4] | [7] | [8] | [10] | [9]

CCOC(=O)[C@H](CCc1ccccc1)N[C@@H](C)C(=O)N1CCC[C@H]1C(=O)O
inactive: [1] | [2] | [3] | [4] | [5] | [6] | [7] | [8] | [10] | [9]

N[C@@H](CS)C(=O)O
inactive: [1] | [2] | [3] | [4] | [5] | [7] | [8] | [10] | [9]
active: [6] 27.7 µM

C=C(C)C(=O)NCCCN(C)C
inactive: [1] | [2] | [3] | [4] | [5] | [7] | [8] | [10] | [9]

CC1=CC(C)C(C=O)C(C)C1 (stereo not drawn)
inactive: [1] | [2] | [3] | [4] | [5] | [6] | [7] | [8] | [10] | [9]

C=C(C)C(=O)NCCC[N+](C)(C)C
inactive: [1] | [2] | [3] | [4] | [5] | [6] | [7] | [8] | [10] | [9]
